A short description of test [1]: qHTS assay for measurement of the activity of small molecule inhibitors on Zika virus induced Caspase-3 activity in human iPSC derived neural progenitor cells (hNPCs) (AID 1224857). Further: nearly all actives have a fitted effect of over 65% in size. Summed up:
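Pretreat hNPCs with compound 1 h; infect ZIKV 2 FFU/cell; 6 h 37 C, 5% CO2; Caspase-Glo 3/7, 30 min RT; luminescence; normalize to no-virus and virus-only wells.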

The nature of test [2]: qHTS assay for measurement of the activity of small molecule inhibitors on Zika virus induced Caspase-3 activity in human astrocytoma cells (AID 1224859). Put shortly:
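Human SNB-19 astrocytoma cells in RPMI 1640 with 10% FBS receive compound one hour ahead of Zika virus at 2 FFU/cell. After 6 h infection, caspase-3/7 activity is detected by Caspase-Glo luminescence.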

Test [3] in a line: qHTS assay to identify small molecule inhibitors of chordoma cells - UCH-1 (AID 1259355). Further: nearly all actives have a fitted effect of over 55% in size. Summed up: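 Screening used approved and investigational drugs in 15-point titration against 800 seeded cells per well. A fixed combination of auranofin with camptothecin, doxorubicin, rubitecan and topotecan followed compound addition, and growth was scored by CellTiter-Glo after 48hr.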

A short description of test [4]: qHTS assay to identify small molecule inhibitors of chordoma cells - UCH-2 (AID 1259356). Further: series mostly up to about 46 µM.
Test [5] is described as follows: P-glycoprotein substrates identified in KB-3-1 adenocarcinoma cell line, qHTS therapeutic library screen (AID 1346986). Further: nearly all actives have a fitted effect of over 60% in size. Particulars: outcome: dose series up to 44.5 µM. Put shortly: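 In 1536-well format, 500 cells/well received pinned compound titrations and were incubated 72 h, 5% CO2. Viability was read by CellTiter-Glo; cytotoxic if AC50 < 10 uM and efficacy >50%.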

Test [6] in a line: Natriuretic polypeptide receptor (hNpr1) antagonism - Pilot counterscreen GloSensor control cell line (AID 1347045; calls by dose curve; further: series mostly up to about 38 µM). Summed up: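 Control counterscreen: luciferase cGMP-biosensor HEK293 cells (no Npr1) received compound for 30 min at room temperature after GloSensor substrate loading. Luminescence was measured before and 20 min after soluble guanylyl cyclase activation by 50 uM nitroprusside.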

Test [7] has as its target Atrial natriuretic peptide receptor 1 (Homo sapiens) (UniProt P16066). Kind of test: Natriuretic polypeptide receptor (hNpr1) antagonism - Pilot screen (AID 1347049; calls by dose curve;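 further: agonist-evoked cGMP luminescence read 20 min after hNppA addition; series mostly up to about 58 µM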). Put shortly:
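cGMP-sensor HEK293/hNpr1 cells, 1500/well, plated overnight at 37C. 2% GloSensor reagent, 2 h RT. Compound (23 nL pin transfer) 30 min RT, baseline luminescence pre-read. 0.1 nM hNppA, 20 min RT, post-read.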

The target of test [8] is Atrial natriuretic peptide receptor 2 (Homo sapiens) (UniProt P20594). Briefly: Natriuretic polypeptide receptor (hNpr2) antagonism - Pilot subtype selectivity assay (AID 1347050; calls by dose curve). Summed up:
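Luminescence from a genetically encoded cGMP luciferase biosensor in hNpr2-expressing HEK293 cells is read before and 20 min after adding 1 nM hNppC. Test compounds, in interplate 1:5 titrations, are added 30-50 min ahead of the agonist.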

Test [9] in a line: NS1 protein of Zika virus - qHTS assay to identify small molecule inhibitors in human HEK 293 cells (AID 1347053). Further: series mostly up to about 46 µM; nearly all actives have a fitted effect of over 55% in size. Put shortly:
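In this cell-based screen, HEK 293 cultures received compound for one hour before Zika MR766 at MOI = 0.5. NS1 was quantified 24 hours later by TR-FRET, normalized to virus-free wells and infected wells.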

For test [10], the target named is T1, Tyrosine-protein phosphatase non-receptor type substrate 1 (Homo sapiens) + Leukocyte surface antigen CD47 (Homo sapiens) (UniProt P78324+Q08722). Briefly: CD47-SIRPalpha protein protein interaction - LANCE assay qHTS validation (AID 1347057; active means well fitted curve in the direction sought with a large enough effect in the signal ratio, with a control signal flat, not every such curve was filed as active; the % refers to the signal ratio; further: series mostly up to about 38 µM). Put shortly: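 Inhibition of soluble CD47/SIRPalpha ectodomain association by titrated compounds, measured as 665/615 nm time-resolved FRET ratio after sequential 30 min room-temperature incubations.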

Test [11] has as its target T1, Tyrosine-protein phosphatase non-receptor type substrate 1 (Homo sapiens) + Leukocyte surface antigen CD47 (Homo sapiens). Kind of test: CD47-SIRPalpha protein protein interaction - Alpha assay qHTS validation (AID 1347059).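 Further: bead proximity luminescence from CD47 binding SIRPalpha after compound preincubation with SIRPalpha.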 Put shortly:
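SIRPalpha-biotin 25 nM + cpd, 30 min RT, dark; add CD47-His 12.5 nM, 30 min; add Ni-NTA/SAV beads 10 ug/mL, 30 min; AlphaScreen. Buffer PBS pH 7.4 + 0.05% IGEPAL CA-630. Non-biotinylated SIRPalpha as control inhibitor.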

The target in test [12] is Parathyroid hormone/parathyroid hormone-related peptide receptor (Homo sapiens) (UniProt Q03431). Kind of test: qHTS for PTHR1 Agonists: Optimization Screen against the NCGC LOPAC library (AID 1347079).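 Further: GloSensor cAMP luminescence in HEK-293 GP2 cells expressing human PTHR1 with IBMX.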 Summed up: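 HEK-293 GP2 cells, PTHR1 + GloSensor cAMP; 3000 cells/well, o/n. Luciferin + IBMX 0.5mM each (stock), 1 hr 37C. Cpd titration, 1 hr 37C. Lum after 15 min RT. Ctrl M-PTH(1-15) top 10uM.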

Test [13] is described as follows: qHTS of pediatric cancer cell lines to identify multiple opportunities for drug repurposing: Primary screen for DAOY cells (AID 1347090). Further: series mostly up to about 46 µM; nearly all actives have a fitted effect of over 55% in size. Summed up:
(§1)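 Viability measured as metabolically active cells via CellTiter-Glo luminescence following 48 hours of compound exposure, 11-point dilutions in confirmatory testing. 500-1,000 cells/well plated 5 hours before dosing; controls were DMSO and 2.3 µM bortezomib.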

Test [14] is described as follows: qHTS of pediatric cancer cell lines to identify multiple opportunities for drug repurposing: Primary screen for SJ-GBM2 cells (AID 1347091). Put shortly: as §1
The nature of test [15]: P-glycoprotein substrates identified in KB-8-5-11 adenocarcinoma cell line, qHTS therapeutic library screen (AID 1346987). Further: nearly all actives have a fitted effect of over 65% in size. Further: potency means the concentration at half of the fitted maximal effect. Put shortly: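 Compounds are pinned in dose-response onto KB-8-5-11 cells (500 cells/well, colchicine-free medium) and left 72 h at 37 degree C. CellTiter-Glo luminescence then yields AC50 values.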
Test [16] has as its target T1, Tyrosine-protein phosphatase non-receptor type substrate 1 (Homo sapiens) + Leukocyte surface antigen CD47 (Homo sapiens). Kind of test: CD47-SIRPalpha protein protein interaction - HTRF assay qHTS validation (AID 1347058; active means well fitted curve in the direction sought with a large enough effect in the signal ratio, not every such curve was filed as active; the % refers to the signal ratio; further: series mostly up to about 38 µM). Summed up: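 Soluble extracellular domains (6His-CD47, Avi-tag-biotinylated SIRPalpha) in PBS pH 7.4 with 0.05% IGEPAL CA-630. Compounds were preincubated 30 min at RT with CD47 and anti-His-Eu, then SIRPalpha and SAV-XL665 were added. TR-FRET 665/615 ratio.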

Test [17] in a line: qHTS of pediatric cancer cell lines to identify multiple opportunities for drug repurposing: Primary screen for TC32 cells (AID 1347089). Further: nearly all actives have a fitted effect of over 60% in size. Summed up: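 Luminescent CellTiter-Glo read-out of metabolically active TC32 cells after 48 h compound exposure. Primary: MIPE 11-point, 0.78 nM–46 µM; NPC 8-point, 0.59 nM–46 µM. Confirmatory: 11-point dilutions.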

SMILES strings stand for the structures. Results filed as inconclusive are left out. Active and inactive are the calls of the source. Unless noted, the call rests on the fitted dose curve; in most records, active means well fitted curve in the direction sought with a large enough effect; inconclusive means small, poorly fitted or top-dose-only effect, or another doubt; inactive means no such curve, though single readings can be large; an effect the other way counts as inactive or inconclusive.

Sequence of Atrial natriuretic peptide receptor 2 (Homo sapiens) (P20594 whole entry, looked up): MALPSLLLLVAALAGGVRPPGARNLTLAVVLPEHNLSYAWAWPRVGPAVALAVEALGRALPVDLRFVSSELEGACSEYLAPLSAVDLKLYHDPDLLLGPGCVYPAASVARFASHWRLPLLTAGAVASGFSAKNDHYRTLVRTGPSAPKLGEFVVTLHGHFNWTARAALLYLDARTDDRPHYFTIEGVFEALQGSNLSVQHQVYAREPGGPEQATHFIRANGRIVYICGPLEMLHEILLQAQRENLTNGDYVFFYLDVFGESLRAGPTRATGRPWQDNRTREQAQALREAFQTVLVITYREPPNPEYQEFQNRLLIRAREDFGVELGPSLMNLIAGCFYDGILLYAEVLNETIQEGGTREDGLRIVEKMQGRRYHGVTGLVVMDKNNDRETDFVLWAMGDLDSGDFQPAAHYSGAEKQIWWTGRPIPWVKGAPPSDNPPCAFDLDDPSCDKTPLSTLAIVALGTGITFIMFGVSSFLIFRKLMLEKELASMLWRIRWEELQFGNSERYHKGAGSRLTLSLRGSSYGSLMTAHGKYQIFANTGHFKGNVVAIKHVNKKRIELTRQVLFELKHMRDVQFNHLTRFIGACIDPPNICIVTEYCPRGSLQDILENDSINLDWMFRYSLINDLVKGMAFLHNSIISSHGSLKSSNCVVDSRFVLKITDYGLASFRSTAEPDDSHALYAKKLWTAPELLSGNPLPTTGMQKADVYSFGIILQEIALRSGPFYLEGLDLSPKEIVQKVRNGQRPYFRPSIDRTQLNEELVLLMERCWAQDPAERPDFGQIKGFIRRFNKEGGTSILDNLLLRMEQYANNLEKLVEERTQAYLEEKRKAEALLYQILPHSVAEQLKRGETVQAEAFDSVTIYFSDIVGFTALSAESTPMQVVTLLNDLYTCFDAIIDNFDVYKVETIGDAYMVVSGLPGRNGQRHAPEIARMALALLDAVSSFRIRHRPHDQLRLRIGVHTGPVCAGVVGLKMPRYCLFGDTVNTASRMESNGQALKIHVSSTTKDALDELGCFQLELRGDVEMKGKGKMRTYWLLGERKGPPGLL
T1 sequence (P78324 whole entry, looked up, the tested form may be a part): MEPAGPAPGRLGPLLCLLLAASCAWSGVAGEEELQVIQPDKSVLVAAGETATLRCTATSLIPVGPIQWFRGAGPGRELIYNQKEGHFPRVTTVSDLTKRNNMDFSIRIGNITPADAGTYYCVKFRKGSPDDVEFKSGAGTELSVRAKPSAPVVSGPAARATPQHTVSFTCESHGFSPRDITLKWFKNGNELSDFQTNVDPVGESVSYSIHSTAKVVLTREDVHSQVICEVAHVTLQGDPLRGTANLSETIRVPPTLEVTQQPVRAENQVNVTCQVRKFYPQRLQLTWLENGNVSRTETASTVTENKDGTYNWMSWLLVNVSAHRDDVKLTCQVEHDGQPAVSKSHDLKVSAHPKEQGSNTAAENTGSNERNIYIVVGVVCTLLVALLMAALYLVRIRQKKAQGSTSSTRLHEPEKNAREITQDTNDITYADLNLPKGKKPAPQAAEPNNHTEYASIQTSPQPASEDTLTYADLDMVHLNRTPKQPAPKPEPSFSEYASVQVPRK
T1 sequence (Q08722 whole entry, looked up, the tested form may be a part): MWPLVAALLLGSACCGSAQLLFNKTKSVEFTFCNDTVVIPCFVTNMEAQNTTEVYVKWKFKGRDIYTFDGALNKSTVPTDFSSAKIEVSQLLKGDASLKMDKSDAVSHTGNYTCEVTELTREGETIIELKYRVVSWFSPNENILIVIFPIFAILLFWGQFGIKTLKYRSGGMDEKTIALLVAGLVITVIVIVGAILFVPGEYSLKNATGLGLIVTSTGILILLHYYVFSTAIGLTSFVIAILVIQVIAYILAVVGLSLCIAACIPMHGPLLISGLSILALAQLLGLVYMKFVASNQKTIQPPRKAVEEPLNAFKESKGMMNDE
Sequence of Parathyroid hormone/parathyroid hormone-related peptide receptor (Homo sapiens) (Q03431 whole entry, looked up): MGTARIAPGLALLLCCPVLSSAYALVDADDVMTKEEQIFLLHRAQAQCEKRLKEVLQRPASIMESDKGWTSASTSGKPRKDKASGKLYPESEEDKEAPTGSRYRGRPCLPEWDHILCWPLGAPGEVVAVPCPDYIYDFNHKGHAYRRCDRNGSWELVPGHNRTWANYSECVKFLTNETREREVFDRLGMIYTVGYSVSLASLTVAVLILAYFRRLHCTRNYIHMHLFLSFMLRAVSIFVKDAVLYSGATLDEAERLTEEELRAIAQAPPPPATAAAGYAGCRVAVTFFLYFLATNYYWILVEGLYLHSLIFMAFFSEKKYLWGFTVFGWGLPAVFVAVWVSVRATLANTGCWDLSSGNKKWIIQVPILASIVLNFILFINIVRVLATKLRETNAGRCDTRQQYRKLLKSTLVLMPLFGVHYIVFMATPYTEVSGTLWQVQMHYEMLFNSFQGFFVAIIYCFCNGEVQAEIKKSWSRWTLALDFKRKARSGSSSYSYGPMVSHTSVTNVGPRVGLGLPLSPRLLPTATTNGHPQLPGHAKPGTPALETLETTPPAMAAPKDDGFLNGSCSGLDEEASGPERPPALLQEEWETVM
Sequence of Atrial natriuretic peptide receptor 1 (Homo sapiens) (P16066 whole entry, looked up): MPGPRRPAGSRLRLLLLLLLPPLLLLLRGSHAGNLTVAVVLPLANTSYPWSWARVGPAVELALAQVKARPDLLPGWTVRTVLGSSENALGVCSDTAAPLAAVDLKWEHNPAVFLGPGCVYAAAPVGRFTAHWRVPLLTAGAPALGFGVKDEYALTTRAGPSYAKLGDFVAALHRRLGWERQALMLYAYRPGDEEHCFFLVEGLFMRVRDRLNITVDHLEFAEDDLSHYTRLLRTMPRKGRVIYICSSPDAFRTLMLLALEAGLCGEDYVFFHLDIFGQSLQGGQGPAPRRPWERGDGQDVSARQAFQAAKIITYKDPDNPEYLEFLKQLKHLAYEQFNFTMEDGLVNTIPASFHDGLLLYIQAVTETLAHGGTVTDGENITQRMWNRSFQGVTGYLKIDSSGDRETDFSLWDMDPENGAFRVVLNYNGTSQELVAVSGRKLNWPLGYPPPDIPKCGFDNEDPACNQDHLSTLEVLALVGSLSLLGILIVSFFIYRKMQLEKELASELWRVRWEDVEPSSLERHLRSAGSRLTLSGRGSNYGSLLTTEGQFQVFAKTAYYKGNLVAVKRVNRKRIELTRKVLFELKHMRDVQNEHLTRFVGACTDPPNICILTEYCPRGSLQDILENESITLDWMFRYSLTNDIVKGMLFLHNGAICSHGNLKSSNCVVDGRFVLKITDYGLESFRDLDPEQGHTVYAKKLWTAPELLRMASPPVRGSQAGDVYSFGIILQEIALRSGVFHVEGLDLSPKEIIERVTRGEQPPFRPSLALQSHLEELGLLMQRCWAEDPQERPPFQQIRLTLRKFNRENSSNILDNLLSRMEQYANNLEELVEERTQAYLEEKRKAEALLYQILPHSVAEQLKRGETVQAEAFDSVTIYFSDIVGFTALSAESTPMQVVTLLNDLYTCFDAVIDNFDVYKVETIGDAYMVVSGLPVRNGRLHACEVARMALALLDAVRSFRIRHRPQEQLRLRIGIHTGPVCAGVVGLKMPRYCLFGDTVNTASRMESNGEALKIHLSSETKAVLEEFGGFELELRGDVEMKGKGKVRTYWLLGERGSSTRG

Turning to `Cc1cc(C)c(/C=C2\C(=O)Nc3ccccc32)[nH]1`, the result in test [1], in test [2], in test [5], in test [9], in test [10] and in [12] was inactive. The Potency entry in [3], in test [4], in test [6], in test [7], in test [8] and in test [11] was “inactive” each time. Besides, the Potency entry in test [13] and in [14] was “inactive” in each case.

On to `Cc1scc2c1N(C(=O)CN1CCN(C)CC1)c1ccccc1NC2=O`, for which the call in test [1], in test [2], in test [9], in test [10] and in [12] was inactive. In addition, the Potency entry in test [3], in [4], in test [15], in [6], in test [7] and in test [8] was “inactive” each time. In addition, the Potency result in [11], in test [13] and in [14] was “inactive” in each case.

As to `CCCN1C[C@H](CSC)C[C@@H]2c3cccc4[nH]cc(c34)C[C@H]21`, the molecule was classed as inactive in test [1], in test [2], in test [5], in test [9] and in test [16]. Further, the Potency entry in test [3], in test [4], in test [15], in [6], in test [7] and in test [8] was “inactive” throughout. Besides, the Potency entry in test [11], in test [17], in [13] and in test [14] was “inactive” throughout.

`CCCCCCCC/C=C\CCCCCCCC(=O)NCc1ccc(O)c(OC)c1`: the molecule was called inactive in [1], in test [2], in test [9], in [16] and in test [12]. Also, the Potency result in test [3], in [4], in test [15], in [6], in [7] and in test [8] was “inactive” in each case. Also, the Potency entry in test [11], in test [17] and in [13] was “inactive” each time.

With `CC(C)NNC(=O)c1ccncc1`, the call in test [1], in test [2], in test [9], in test [10], in test [16] and in test [12] was inactive. Moreover, the Potency result in test [3], in test [4], in test [15], in test [6], in test [7] and in test [8] was “inactive” each time. Further, the Potency result in test [11], in test [13] and in test [14] was “inactive” in each case.

As to `CCN1CCC[C@H]1CNC(=O)c1c(O)c(Cl)cc(Cl)c1OC`, the molecule was classed as inactive in test [1], in test [2], in test [9], in test [10], in test [16] and in test [12]. Moreover, the Potency result in test [3], in test [4], in test [15], in test [6], in [7] and in test [8] was “inactive” throughout. For the same molecule, the Potency entry in test [11], in [17], in test [13] and in test [14] was “inactive” each time.

With `COc1ccc([C@@H]2Sc3ccccc3N(CCN(C)C)C(=O)[C@@H]2OC(C)=O)cc1`, the result in test [1], in test [2], in test [9], in test [10] and in [16] was inactive. Moreover, the Potency result in [3], in [4], in test [6], in test [7], in [8] and in [11] was “inactive” throughout. Further, the Potency entry in test [17], in test [13] and in test [14] was “inactive” in each case. The Potency in test [15] was 20.6 µM (active).

For the molecule `CC(=O)[C@@]1(O)CC[C@H]2[C@@H]3CCC4=CC(=O)CC[C@]4(C)[C@H]3CC[C@@]21C`, the molecule was called inactive in test [1], in test [2], in [9], in [10], in [16] and in test [12]. The Potency entry in test [3], in [4], in [15], in test [6], in test [7] and in test [8] was “inactive” each time. In addition, the Potency entry in test [11], in test [13] and in test [14] was “inactive” throughout.

Consider `NC1=NCC2c3ccccc3Cc3ccccc3N12` (stereo not drawn), for which the outcome in test [1], in test [2], in test [9], in test [10] and in [16] was inactive. Further, the Potency result in test [3], in [4], in test [15], in test [6], in [7] and in [8] was “inactive” each time. Also, the Potency result in [11], in test [17], in test [13] and in [14] was “inactive” in each case.
